Measurements: ChEMBL document CHEMBL2218924, “A broad activity screen in support of a chemogenomic map for kinase signalling research and drug discovery” (Biochem J, 2013)

Experiments:
[1] = target: Ribosomal protein S6 kinase alpha-1 (Homo sapiens) (UniProt Q15418); details: at 1 µM
[2] = target: Ribosomal protein S6 kinase alpha-1 (Homo sapiens) (UniProt Q15418); details: at 10 µM
[3] = target: Ribosomal protein S6 kinase alpha-3 (Homo sapiens) (UniProt P51812); details: at 1 µM
[4] = target: Ribosomal protein S6 kinase alpha-3 (Homo sapiens) (UniProt P51812); details: at 10 µM
[5] = target: Ribosomal protein S6 kinase alpha-2 (Homo sapiens) (UniProt Q15349); details: at 1 µM
Sequence of Ribosomal protein S6 kinase alpha-2 (Homo sapiens) (Q15349 whole entry): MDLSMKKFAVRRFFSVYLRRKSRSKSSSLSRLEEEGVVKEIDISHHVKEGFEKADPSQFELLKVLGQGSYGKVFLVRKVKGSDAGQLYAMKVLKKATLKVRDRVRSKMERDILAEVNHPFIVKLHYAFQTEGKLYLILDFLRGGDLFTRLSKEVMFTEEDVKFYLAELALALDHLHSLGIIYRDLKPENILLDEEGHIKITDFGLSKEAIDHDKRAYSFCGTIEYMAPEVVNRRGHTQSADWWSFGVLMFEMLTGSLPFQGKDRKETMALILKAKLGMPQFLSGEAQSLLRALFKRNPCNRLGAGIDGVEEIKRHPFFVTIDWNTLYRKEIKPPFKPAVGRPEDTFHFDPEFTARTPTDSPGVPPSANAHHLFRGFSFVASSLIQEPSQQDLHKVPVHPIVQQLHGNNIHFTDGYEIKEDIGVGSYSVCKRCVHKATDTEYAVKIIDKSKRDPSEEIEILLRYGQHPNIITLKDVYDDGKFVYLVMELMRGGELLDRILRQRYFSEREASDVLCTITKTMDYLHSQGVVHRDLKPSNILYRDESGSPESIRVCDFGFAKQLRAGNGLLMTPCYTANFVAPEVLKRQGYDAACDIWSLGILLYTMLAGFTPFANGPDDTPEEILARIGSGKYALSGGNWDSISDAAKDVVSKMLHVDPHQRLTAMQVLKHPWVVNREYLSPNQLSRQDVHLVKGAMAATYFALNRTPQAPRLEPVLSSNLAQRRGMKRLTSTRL

[6] = target: Ribosomal protein S6 kinase alpha-2 (Homo sapiens) (UniProt Q15349); details: at 10 µM
[7] = target: Ribosomal protein S6 kinase alpha-6 (Homo sapiens) (UniProt Q9UK32); details: at 1 µM
Sequence of Ribosomal protein S6 kinase alpha-6 (Homo sapiens) (Q9UK32 whole entry): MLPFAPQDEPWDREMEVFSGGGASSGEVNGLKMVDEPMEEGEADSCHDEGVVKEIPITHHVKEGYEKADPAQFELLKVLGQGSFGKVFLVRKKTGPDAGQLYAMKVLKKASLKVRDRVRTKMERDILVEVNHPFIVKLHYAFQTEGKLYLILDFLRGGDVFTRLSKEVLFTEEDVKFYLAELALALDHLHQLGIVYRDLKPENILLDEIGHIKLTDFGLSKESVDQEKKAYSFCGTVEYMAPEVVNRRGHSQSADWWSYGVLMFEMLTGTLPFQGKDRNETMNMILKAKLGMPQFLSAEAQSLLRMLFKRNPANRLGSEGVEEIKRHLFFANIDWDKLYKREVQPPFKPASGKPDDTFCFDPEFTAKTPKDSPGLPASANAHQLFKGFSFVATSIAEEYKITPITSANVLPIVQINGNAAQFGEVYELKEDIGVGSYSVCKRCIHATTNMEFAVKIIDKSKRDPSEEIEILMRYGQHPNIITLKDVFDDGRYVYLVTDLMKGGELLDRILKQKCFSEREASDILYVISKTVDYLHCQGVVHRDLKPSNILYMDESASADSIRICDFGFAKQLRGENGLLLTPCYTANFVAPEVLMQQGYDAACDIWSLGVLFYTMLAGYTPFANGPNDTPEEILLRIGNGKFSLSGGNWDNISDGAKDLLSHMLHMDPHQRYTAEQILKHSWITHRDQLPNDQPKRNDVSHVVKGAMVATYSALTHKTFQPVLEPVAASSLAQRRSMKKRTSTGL

[8] = target: Ribosomal protein S6 kinase alpha-6 (Homo sapiens) (UniProt Q9UK32); details: at 10 µM
[9] = target: Mitogen-activated protein kinase 14 (Homo sapiens) (UniProt Q16539); details: at 1 µM
Sequence of Mitogen-activated protein kinase 14 (Homo sapiens) (Q16539 whole entry): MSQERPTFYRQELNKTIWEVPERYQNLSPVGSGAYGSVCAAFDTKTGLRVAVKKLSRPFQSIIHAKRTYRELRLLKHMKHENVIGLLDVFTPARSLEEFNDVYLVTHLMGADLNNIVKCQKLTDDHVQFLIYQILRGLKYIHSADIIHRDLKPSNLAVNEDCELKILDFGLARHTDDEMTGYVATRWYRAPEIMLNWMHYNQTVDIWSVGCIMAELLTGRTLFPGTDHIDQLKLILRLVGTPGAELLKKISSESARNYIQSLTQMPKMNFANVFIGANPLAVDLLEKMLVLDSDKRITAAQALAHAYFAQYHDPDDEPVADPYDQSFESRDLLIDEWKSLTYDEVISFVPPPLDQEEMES

[10] = target: Mitogen-activated protein kinase 14 (Homo sapiens) (UniProt Q16539); details: at 10 µM
[11] = target: Mitogen-activated protein kinase 11 (Homo sapiens) (UniProt Q15759); details: at 1 µM
Sequence of Mitogen-activated protein kinase 11 (Homo sapiens) (Q15759 whole entry): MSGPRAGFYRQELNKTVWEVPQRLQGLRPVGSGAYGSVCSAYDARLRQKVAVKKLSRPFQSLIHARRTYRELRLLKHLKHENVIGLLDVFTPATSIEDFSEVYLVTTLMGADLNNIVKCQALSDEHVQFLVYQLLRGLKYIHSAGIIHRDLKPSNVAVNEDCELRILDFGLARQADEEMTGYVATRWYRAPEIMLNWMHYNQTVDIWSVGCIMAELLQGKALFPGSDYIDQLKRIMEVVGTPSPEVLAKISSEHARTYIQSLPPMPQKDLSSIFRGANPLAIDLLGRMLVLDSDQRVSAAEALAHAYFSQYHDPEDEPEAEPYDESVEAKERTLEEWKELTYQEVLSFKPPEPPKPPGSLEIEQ

[12] = target: Mitogen-activated protein kinase 11 (Homo sapiens) (UniProt Q15759); details: at 10 µM
[13] = target: T1, Mitogen-activated protein kinase 13 (Homo sapiens) (UniProt O15264); details: at 1 µM
T1 sequence (whole entry): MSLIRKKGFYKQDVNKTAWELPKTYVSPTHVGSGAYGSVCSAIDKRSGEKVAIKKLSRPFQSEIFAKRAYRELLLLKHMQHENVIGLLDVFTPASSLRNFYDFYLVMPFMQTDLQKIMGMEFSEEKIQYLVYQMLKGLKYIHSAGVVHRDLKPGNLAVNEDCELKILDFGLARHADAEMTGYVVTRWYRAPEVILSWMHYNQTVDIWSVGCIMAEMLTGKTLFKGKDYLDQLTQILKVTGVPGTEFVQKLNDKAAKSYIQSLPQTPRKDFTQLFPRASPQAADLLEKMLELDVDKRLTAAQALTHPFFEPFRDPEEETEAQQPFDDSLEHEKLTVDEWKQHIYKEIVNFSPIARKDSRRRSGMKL

[14] = target: T1, Mitogen-activated protein kinase 13 (Homo sapiens); details: at 10 µM
[15] = target: T2, Serine/threonine-protein kinase Sgk1 (Homo sapiens) (UniProt O00141); details: at 1 µM
T2 sequence (whole entry): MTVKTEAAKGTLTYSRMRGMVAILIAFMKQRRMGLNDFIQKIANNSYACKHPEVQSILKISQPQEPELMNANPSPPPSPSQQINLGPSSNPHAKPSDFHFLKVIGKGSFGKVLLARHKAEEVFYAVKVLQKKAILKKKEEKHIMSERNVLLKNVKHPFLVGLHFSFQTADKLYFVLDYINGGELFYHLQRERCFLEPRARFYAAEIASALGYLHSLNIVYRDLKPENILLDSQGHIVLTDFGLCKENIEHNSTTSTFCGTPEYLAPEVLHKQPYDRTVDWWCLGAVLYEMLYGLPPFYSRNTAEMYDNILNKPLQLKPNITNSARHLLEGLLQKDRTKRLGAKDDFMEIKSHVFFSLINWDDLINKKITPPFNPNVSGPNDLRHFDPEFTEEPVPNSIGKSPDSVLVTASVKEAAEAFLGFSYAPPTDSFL

[16] = target: T2, Serine/threonine-protein kinase Sgk1 (Homo sapiens); details: at 10 µM
[17] = target: T3, Serine/threonine-protein kinase Sgk2 (Homo sapiens) (UniProt Q9HBY8); details: at 1 µM
T3 sequence (whole entry): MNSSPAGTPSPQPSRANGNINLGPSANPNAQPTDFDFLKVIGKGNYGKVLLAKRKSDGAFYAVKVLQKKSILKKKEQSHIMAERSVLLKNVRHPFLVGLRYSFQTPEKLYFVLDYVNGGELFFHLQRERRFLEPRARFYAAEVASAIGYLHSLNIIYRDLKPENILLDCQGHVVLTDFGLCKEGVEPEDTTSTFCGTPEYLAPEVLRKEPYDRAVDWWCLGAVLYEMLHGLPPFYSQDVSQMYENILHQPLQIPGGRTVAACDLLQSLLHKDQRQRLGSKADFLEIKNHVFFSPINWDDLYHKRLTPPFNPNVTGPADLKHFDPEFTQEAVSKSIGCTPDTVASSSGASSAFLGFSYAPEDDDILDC

[18] = target: T3, Serine/threonine-protein kinase Sgk2 (Homo sapiens); details: at 10 µM
[19] = target: T4, Serine/threonine-protein kinase Sgk3 (Homo sapiens) (UniProt Q96BR1); details: at 10 µM
T4 sequence (whole entry): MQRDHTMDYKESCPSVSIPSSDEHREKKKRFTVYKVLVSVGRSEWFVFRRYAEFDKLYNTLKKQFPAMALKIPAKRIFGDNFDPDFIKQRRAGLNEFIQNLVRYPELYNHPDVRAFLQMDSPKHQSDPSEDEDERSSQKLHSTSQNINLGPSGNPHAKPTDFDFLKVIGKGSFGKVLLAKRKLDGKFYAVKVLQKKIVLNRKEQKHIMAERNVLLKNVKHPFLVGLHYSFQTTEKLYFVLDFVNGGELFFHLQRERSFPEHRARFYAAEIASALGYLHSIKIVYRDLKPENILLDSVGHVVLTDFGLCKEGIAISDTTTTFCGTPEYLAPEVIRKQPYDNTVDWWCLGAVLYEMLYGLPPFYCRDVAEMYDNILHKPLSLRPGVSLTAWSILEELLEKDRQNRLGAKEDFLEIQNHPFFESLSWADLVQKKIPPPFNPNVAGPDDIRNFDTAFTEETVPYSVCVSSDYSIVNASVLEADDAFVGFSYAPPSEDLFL

[20] = target: Serine/threonine-protein kinase SIK1 (Homo sapiens) (UniProt P57059); details: at 1 µM
Sequence of Serine/threonine-protein kinase SIK1 (Homo sapiens) (P57059 whole entry): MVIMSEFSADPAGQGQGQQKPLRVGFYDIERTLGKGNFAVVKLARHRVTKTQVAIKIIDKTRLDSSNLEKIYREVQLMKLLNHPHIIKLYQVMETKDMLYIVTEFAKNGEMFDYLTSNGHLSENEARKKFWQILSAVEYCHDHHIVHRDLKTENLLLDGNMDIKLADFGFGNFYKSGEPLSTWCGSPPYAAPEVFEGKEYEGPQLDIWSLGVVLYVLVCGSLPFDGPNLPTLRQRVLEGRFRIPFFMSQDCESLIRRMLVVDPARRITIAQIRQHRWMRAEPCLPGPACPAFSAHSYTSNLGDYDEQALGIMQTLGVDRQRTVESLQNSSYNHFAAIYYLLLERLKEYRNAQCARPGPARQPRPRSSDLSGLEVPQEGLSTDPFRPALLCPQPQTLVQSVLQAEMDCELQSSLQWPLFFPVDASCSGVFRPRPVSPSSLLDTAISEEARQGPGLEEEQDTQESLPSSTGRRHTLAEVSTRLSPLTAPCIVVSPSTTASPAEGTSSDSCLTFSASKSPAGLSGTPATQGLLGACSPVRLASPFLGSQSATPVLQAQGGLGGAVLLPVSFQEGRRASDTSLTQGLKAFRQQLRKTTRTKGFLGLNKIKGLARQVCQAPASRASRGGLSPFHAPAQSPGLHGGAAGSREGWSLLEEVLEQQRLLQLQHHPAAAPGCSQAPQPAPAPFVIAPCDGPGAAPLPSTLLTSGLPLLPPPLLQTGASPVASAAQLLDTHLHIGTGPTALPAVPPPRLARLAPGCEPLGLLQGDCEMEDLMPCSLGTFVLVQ

Sequence of Ribosomal protein S6 kinase alpha-3 (Homo sapiens) (P51812 whole entry): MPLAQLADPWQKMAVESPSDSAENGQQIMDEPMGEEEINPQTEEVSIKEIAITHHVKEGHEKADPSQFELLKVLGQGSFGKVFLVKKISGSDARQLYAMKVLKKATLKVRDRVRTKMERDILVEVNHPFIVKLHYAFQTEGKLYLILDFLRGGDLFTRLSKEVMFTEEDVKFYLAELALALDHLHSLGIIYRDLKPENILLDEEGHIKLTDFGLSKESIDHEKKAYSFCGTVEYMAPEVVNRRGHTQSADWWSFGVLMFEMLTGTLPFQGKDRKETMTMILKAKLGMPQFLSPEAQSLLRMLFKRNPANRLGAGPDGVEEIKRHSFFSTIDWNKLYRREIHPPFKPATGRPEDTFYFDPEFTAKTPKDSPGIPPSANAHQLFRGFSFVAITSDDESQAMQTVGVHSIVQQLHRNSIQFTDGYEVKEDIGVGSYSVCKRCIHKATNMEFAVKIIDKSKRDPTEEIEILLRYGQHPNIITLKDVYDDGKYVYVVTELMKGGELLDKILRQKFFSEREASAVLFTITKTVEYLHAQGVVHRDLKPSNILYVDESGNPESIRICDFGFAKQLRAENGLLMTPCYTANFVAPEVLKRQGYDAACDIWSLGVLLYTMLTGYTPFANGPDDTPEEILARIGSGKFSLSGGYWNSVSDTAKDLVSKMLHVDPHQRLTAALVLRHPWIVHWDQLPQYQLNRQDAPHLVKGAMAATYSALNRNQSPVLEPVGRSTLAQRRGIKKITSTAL
Sequence of Ribosomal protein S6 kinase alpha-1 (Homo sapiens) (Q15418 whole entry): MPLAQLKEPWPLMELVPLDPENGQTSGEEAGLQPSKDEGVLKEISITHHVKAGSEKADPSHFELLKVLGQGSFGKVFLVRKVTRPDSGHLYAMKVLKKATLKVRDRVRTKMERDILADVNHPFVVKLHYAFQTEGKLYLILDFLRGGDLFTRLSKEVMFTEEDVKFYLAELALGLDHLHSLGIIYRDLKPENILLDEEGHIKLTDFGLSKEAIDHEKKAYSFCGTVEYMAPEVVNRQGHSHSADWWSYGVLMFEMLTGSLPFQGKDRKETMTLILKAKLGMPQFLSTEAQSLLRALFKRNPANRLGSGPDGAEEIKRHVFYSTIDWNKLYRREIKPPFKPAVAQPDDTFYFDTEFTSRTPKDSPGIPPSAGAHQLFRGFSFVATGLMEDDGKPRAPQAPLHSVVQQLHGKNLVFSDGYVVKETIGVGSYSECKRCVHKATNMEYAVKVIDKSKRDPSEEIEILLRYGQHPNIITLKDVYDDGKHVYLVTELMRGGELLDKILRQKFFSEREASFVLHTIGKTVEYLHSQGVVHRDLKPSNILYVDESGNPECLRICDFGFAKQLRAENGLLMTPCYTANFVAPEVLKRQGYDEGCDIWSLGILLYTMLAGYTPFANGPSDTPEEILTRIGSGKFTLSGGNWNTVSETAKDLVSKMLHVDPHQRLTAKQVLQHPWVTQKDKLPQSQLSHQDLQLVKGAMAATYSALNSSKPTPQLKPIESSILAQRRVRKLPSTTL

Compound	residual activity [1]	residual activity [2]	residual activity [3]	residual activity [4]	residual activity [5]	residual activity [6]	residual activity [7]	residual activity [8]	residual activity [9]	residual activity [10]	residual activity [11]	residual activity [12]	residual activity [13]	residual activity [14]	residual activity [15]	residual activity [16]	residual activity [17]	residual activity [18]	residual activity [19]	residual activity [20]
CC[n+]1c(/C=C/N(C)c2ccccc2)n(-c2ccccc2)c2ccc(-c3nc4ccccc4s3)cc21	114%	84%	94%	64%	117%	97%	102%	87%	111%	73%	107%	101%	105%	97%	118%	65%	109%	80%	69%	115%
Nc1n[nH]c2nnc(-c3c(-c4ccccc4)nn4ccccc34)cc12	108%	93%	111%	96%	90%	68%	102%	88%	78%	33%	94%	66%	99%	88%	95%	123%	87%	64%	80%	85%
CCC(=O)Nc1ccc2ncnc(Nc3cccc(Br)c3)c2c1	119%	84%	120%	91%	99%	71%	124%	82%	78%	50%	91%	88%	100%	102%	107%	114%	105%	77%	95%	68%
CO[C@@H]1[C@H](N(C)C(=O)c2ccccc2)C[C@H]2O[C@]1(C)n1c3ccccc3c3c4c(c5c6ccccc6n2c5c31)C(=O)NC4	0%	1%	1%	0%	1%	0%	0%	3%	71%	78%	86%	98%	92%	77%	57%	18%	80%	46%	78%	4%
Nc1nc(Nc2ccc(S(N)(=O)=O)cc2)nn1C(=S)Nc1c(F)cccc1F	4%	3%	0%	-1%	0%	-1%	-2%	-2%	88%	53%	56%	24%	43%	46%	53%	16%	36%	6%	40%	-2%
COc1cccc(-c2cc(=O)c3ccccc3o2)c1N	91%	81%	118%	106%	102%	101%	92%	133%	86%	94%	101%	92%	99%	96%	79%	120%	89%	95%	86%	140%
O=C1NC(=O)/C(=C/c2ccc3c(c2)OC(F)(F)O3)S1	125%	65%	56%	35%	117%	99%	125%	103%	99%	109%	98%	117%	106%	106%	116%	82%	102%	85%	108%	94%
Cc1ccc(NC2=CC(=O)c3sc(C)nc3C2=O)cc1	104%	78%	117%	123%	101%	102%	72%	111%	97%	93%	102%	100%	98%	96%	87%	92%	103%	82%	83%	109%
COc1ccc(C(=O)Nc2sc3c(c2C(N)=O)CCCC3)cc1OC	99%	103%	111%	93%	94%	97%	118%	99%	93%	100%	96%	105%	100%	91%	85%	109%	99%	52%	90%	91%
Oc1c2ccccc2c2c3c(cccc13)N=N2	86%	64%	54%	32%	58%	22%	43%	52%	96%	85%	88%	79%	96%	73%	60%	24%	71%	33%	58%	96%
O=c1cc(-c2cccc3c2Sc2ccccc2S3)oc(N2CCOCC2)c1	87%	94%	106%	93%	98%	99%	96%	87%	103%	99%	111%	109%	107%	105%	103%	100%	91%	72%	78%	137%
O=C1Nc2cc(Br)ccc2/C1=C1/Nc2ccccc2/C1=N\O	72%	73%	24%	6%	17%	28%	38%	24%	85%	83%	97%	92%	89%	92%	28%	14%	47%	55%	64%	18%
O=C(Nc1cccc(Nc2cc(Nc3cccc(C(F)(F)F)c3)ncn2)c1)C1CC1	105%	79%	106%	66%	99%	55%	103%	99%	80%	40%	92%	48%	107%	97%	112%	85%	83%	69%	128%	107%
Cc1nc(-c2ccccc2)c(-c2ccncc2)o1	88%	97%	60%	64%	100%	92%	81%	117%	57%	14%	105%	58%	107%	103%	107%	86%	126%	89%	91%	138%
N#C/C(=C(\N)Sc1ccc(N)cc1)c1ccccc1C(F)(F)F	40%	42%	28%	15%	53%	48%	103%	104%	87%	82%	104%	101%	95%	90%	81%	98%	100%	117%	93%	104%
COc1ccc(OC)c2c(=S)c3ccccc3[nH]c12	116%	106%	99%	107%	90%	88%	98%	98%	88%	91%	112%	96%	104%	97%	90%	82%	97%	93%	83%	118%
O=C1NC(=O)c2c1c1c3ccccc3[nH]c1c1[nH]c3cc(Br)ccc3c21	63%	49%	49%	43%	44%	32%	83%	82%	93%	85%	105%	107%	101%	94%	44%	50%	64%	69%	78%	111%
